# The whole screen tested about 22,000 compounds, of which about 1,100 (5%) were called active. Rule as the data show it: active = activity score above about 55%; inconclusive = no clear call, values can overlap the other calls; inactive = below that. For the sample, actives were picked, then their nearest neighbours and some compounds at random.
# Test: inhibitors of intracellular Trypanosoma cruzi, primary screen, cell-based, plate reader, single point, set 2 (AID 651903);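 also: parasites and compound incubated about four days before reading; 0% = median of neutral control wells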
# Conditions: intracellular Trypanosoma cruzi in host cells, at 5.01 µM, active compounds read high
row,Compound,activity score (inhibition)
1,C[C@@H]1CN([C@@H](C)CO)C(=O)Cc2cc(NC(=O)Cc3ccccc3)ccc2O[C@@H]1CN(C)Cc1ccc(Oc2ccccc2)cc1,65.6% (active)
2,C[C@@H]1CN([C@H](C)CO)C(=O)Cc2cc(NC(=O)Nc3ccc(F)cc3)ccc2O[C@@H]1CN(C)Cc1ccc2c(c1)OCO2,1.98% (inactive)
3,C[C@H](CO)N1C[C@H](C)[C@H](CN(C)C(=O)Nc2ccccc2)Oc2c(NC(=O)Nc3ccc(C(F)(F)F)cc3)cccc2C1=O,70.2% (active)
4,C[C@H]1CN([C@@H](C)CO)C(=O)Cc2cc(NC(=O)Nc3cccc4ccccc34)ccc2O[C@@H]1CN(C)S(C)(=O)=O,-12.5% (inactive)
5,O=C(NO)c1cccc(C(=O)N/N=C/c2cccnc2Cl)c1,1.22% (inactive)
6,C[C@@H]1CN([C@H](C)CO)C(=O)Cc2cc(NC(=O)Nc3ccc4c(c3)OCO4)ccc2O[C@@H]1CN(C)Cc1ccc(C(=O)Nc2ccccc2N)cc1,63.9% (active)
7,COc1ccc(S(=O)(=O)N(C)C[C@H]2Oc3ccc(NS(=O)(=O)c4c(C)noc4C)cc3CC(=O)N([C@@H](C)CO)C[C@H]2C)cc1,-2.67% (inactive)
8,C[C@H](CO)N1C[C@H](C)[C@H](CN(C)Cc2ccc(C(=O)Nc3ccccc3N)cc2)Oc2ccc(NC(=O)Nc3ccccc3)cc2CC1=O,48.5% (inactive)
9,COc1ccc(S(=O)(=O)Nc2ccc3c(c2)C(=O)N([C@H](C)CO)C[C@H](C)[C@@H](CN(C)Cc2ccc(-c4ccccc4)cc2)O3)cc1,55.9% (active)
10,C[C@H]1CN([C@@H](C)CO)C(=O)c2cccc(NC(=O)Nc3ccccc3)c2O[C@H]1CN(C)Cc1ccc(Oc2ccccc2)cc1,13.5% (inactive)
11,COc1ccc(CN(C)C[C@@H]2Oc3ccc(NS(=O)(=O)c4cn(C)cn4)cc3C(=O)N([C@@H](C)CO)C[C@H]2C)cc1,-24.5% (inactive)
12,Cc1noc(C)c1NC(=O)Nc1ccc2c(c1)C(=O)N([C@H](C)CO)C[C@H](C)[C@H](CN(C)S(=O)(=O)c1cccs1)O2,2.68% (inactive)
13,Cc1ccc(S(=O)(=O)Nc2ccc3c(c2)C(=O)N([C@@H](C)CO)C[C@@H](C)[C@@H](CN(C)Cc2ccc(C(=O)Nc4ccccc4N)cc2)O3)cc1,23.3% (inactive)
14,C[C@@H]1CN([C@@H](C)CO)C(=O)c2cccc(NC(=O)Nc3ccc4c(c3)OCO4)c2O[C@H]1CN(C)C(=O)Nc1cccc2ccccc12,-8.82% (inactive)
15,C[C@H](CO)N1C[C@H](C)[C@H](CN(C)S(C)(=O)=O)Oc2c(NC(=O)Nc3cccc4ccccc34)cccc2C1=O,-17.4% (inactive)
16,Cc1noc(C)c1NC(=O)N(C)C[C@@H]1Oc2ccc(NC(=O)Nc3ccc(C(F)(F)F)cc3)cc2C(=O)N([C@H](C)CO)C[C@@H]1C,0.983% (inactive)

# Source: PubChem BioAssay AID651903 (Broad Institute, 2012)
